{"source": "PubChem BioAssay AID2734", "about": "(National Center for Advancing Translational Sciences (NCATS), 2010)", "assay": "High Content Assay for Compounds that inhibit the Assembly of the Perinucleolar Compartment: DNA Intercalation/PicoGreen Displacement Assay", "from_the_text": "High Content Assay for Compounds that inhibit the Assembly of the Perinucleolar Compartment\nNIH Chemical Genomics Center [NCGC]\nNIH Molecular Libraries Probe Centers Network [MLPCN]\nAssay Submitter (PI): Sui Huang, Northwestern University, Feinberg School of Medicine, Cell and Molecular Biology, Chicago, Illinois.\nThe perinucleolar compartment (PNC) is a non-membrane-bound nuclear subdomain that is associated with but structurally distinct from the nucleolus. The PNC is a heritable trait, in which the number of PNCs per cell in daughter cells often mimics that of their mother cells. The PNC is heterogeneous in shape, is stable through interphase, disassembles during mitosis, and reassembles in early G1. […]\nTherefore, we conducted a DNA intercalation/displacement assay on the lead candidates in order to exclude compounds with this mechanism of action. […] Compounds which displace the dye will decrease fluorescence intensity and were considered DNA intercalators/displacers. In order to rule out potential fluorescence artifacts, a measurement of compound plus DNA only was also calculated. […]\n4. A baseline signal was measured using an Envision PMT based plate reader using a 488 nm excitation filter and a 520 nm emission filter. […]\n6. Plates were incubated at 37 C for 10 minutes prior to being read on the envision plate reader. […]", "note": "Results filed as inconclusive are left out. Calls of active or inactive are those of the source. Calls follow the shape of the dose curve; as a rule, active = well fitted inhibition curve with a large enough effect; inconclusive = small, poorly fitted or top-dose-only effect, or effect the other way; inactive = no such curve, though single readings can be large or run the other way."}
{"smiles": "Cc1c2ccncc2c(C)c2c1[nH]c1ccccc12", "values": [{"measurement": "outcome", "result": "inactive"}]}
{"smiles": "CCC(=NCc1cc(OC)cc(OC)c1)c1c(O)n(C)c(=O)n(C)c1=O", "values": [{"measurement": "outcome", "result": "inactive"}]}
